# PubChem BioAssay (NCI)
# The panel holds about 83,000 compounds, 20% with a hit somewhere; the sample as a whole holds those more often.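 Plates (96-well) were seeded with cells, treated with compound at one concentration, and incubated for 48 hours before percent growth was determined.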 Unmarked numbers belong to inactive results. Active and inactive are the calls of the source. How the source made its calls: active means growth percent below 10; inactive means the rest.
# Assays:
# Assay in all cases: NCI-60 one-dose screen, 48 h (100 = growth as untreated, 0 = no growth, -100 = all killed)
# Details in all cases: 10 µM unless noted
# NCI-H23 lung = test system: NCI-H23 lung
# NCI-H322M lung = test system: NCI-H322M lung
# HOP-62 NSCLC = test system: HOP-62 NSCLC
# NCI-H460 lung = test system: NCI-H460 lung
# HOP-92 NSCLC = test system: HOP-92 NSCLC
# NCI-H522 lung = test system: NCI-H522 lung
# A549/ATCC NSCLC = test system: A549/ATCC NSCLC
# 786-0 renal = test system: 786-0 renal
# COLO 205 colon = test system: COLO 205 colon
# DU-145 prostate = test system: DU-145 prostate
# K-562 leukemia = test system: K-562 leukemia
# MALME-3M melanoma = test system: MALME-3M melanoma
# MDA-MB-231 breast = test system: MDA-MB-231 breast
# RXF 393 renal = test system: RXF 393 renal
# SF-268 CNS = test system: SF-268 CNS
# SF-295 CNS = test system: SF-295 CNS
# SF-539 CNS = test system: SF-539 CNS
# UACC-257 melanoma = test system: UACC-257 melanoma
# M14 melanoma = test system: M14 melanoma
Compound,growth (NCI-H23 lung),growth (NCI-H322M lung),growth (HOP-62 NSCLC),growth (NCI-H460 lung),growth (HOP-92 NSCLC),growth (NCI-H522 lung),growth (A549/ATCC NSCLC),growth (786-0 renal),growth (COLO 205 colon),growth (DU-145 prostate),growth (K-562 leukemia),growth (MALME-3M melanoma),growth (MDA-MB-231 breast),growth (RXF 393 renal),growth (SF-268 CNS),growth (SF-295 CNS),growth (SF-539 CNS),growth (UACC-257 melanoma),growth (M14 melanoma)
C[C@]12CC[C@H]3[C@@H](CC4SC(N)=NC45C/C(=N/NC(N)=O)CC[C@]35C)[C@@H]1CCC2=O (some centres undefined),-44.3% (active),52.4%,75.5%,-38.7% (active),46.6%,-18.6% (active),0.923% (active),-9.65% (active),35%,31.1%,-38.5% (active),3.07% (active),35.2%,7.08% (active),-6.41% (active),45.7%,87.2%,105%,-51.1% (active)
CN1CCCCC1C(C)(O)c1ccccc1 (centres undefined),106%,101%,92.9%,107%,–,89.9%,92%,95.1%,114%,111%,114%,97.6%,112%,116%,101%,96.2%,93.6%,96.5%,92.9%
c1cnc2[nH]cc(-c3csc(-c4cn(CCCCN5CCOCC5)c5ccccc45)n3)c2c1,81.1%,79%,52.8%,31.4%,32%,49.1%,56.9%,54%,-77.6% (active),70%,-38.7% (active),-25% (active),32.8%,53.7%,49.7%,53.9%,80.8%,67.8%,-49.9% (active)
CC1(C)C(C(=O)c2cn(CCCCF)c3ccccc23)C1(C)C,85.4%,112%,92.9%,103%,98%,56.9%,78.5%,99.3%,99.5%,105%,71.3%,92.9%,94%,84.5%,98.8%,91.5%,93.2%,81.1%,95%
CC(C)[C@@H]1NC(=O)[C@]2(C)CSC(=N2)c2csc(n2)CNC(=O)C[C@@H](/C=C/CCS)OC1=O,8.6% (active),7.74% (active),-1.73% (active),8.13% (active),-21.5% (active),-25.2% (active),-15.1% (active),10.2%,-78.3% (active),8.24% (active),8.34% (active),21.4%,12%,-57.7% (active),11.3%,6.21% (active),21%,-42.5% (active),10.1%
CCCCCSC1C2C(=O)C(Br)=CC13CCNc1c(O)c4c5c(c13)=[N+]2CCC=5C=N4 (centres undefined),-17.1% (active),2.94% (active),-73.2% (active),-33.7% (active),-56.1% (active),-64.4% (active),-52.1% (active),-50.3% (active),-76.5% (active),-100% (active),-32% (active),-99.5% (active),-7.12% (active),-28.5% (active),-51.7% (active),20.9%,-79.6% (active),-79.6% (active),-92.6% (active)
CC[C@]12C=CCN3CC[C@@]4(c5ccc(OC)cc5N(C)[C@H]4[C@@](O)(C(=O)OC)[C@@H]1OC(=O)CCCC[P+](c1ccccc1)(c1ccccc1)c1ccccc1)[C@@H]32,6.4% (active),47.1%,26.4%,18.4%,-30% (active),-5.5% (active),22.1%,57.2%,-93.7% (active),14.7%,21.7%,-35.8% (active),-2.41% (active),-13.3% (active),16.2%,58.1%,19%,2.15% (active),29.4%
COC(=O)[C@@H](C)C[C@H](Cc1ccccc1)NC(=O)c1csc([C@@H](C[C@H](C(C)C)N(C)C(=O)[C@@H](NC(=O)CN(C)C)C2CC2)OC(C)=O)n1,25%,47.7%,19.1%,10.3%,26.4%,-44.7% (active),13.5%,21%,-72.8% (active),3.44% (active),9.12% (active),69.8%,24.2%,37.6%,33.3%,13.5%,0.502% (active),60.3%,13%
COc1ccc(O)c(CNC(=O)CN2CCCC2=O)c1,103%,95.6%,97.1%,97.5%,86.1%,101%,105%,105%,100%,108%,99.4%,96.6%,96.5%,109%,96.8%,103%,–,104%,98%
CC(=O)c1ccc(C(=O)NCC2CCC3(CC2)OOC2(CCCCC2)OO3)cc1,22.8%,89.8%,16.4%,88.1%,-31.4% (active),60.8%,–,-70.5% (active),97.1%,32.8%,56.2%,74%,70.9%,84.7%,87.9%,94.9%,66.6%,84.7%,90.2%
C/C(=C\c1ccn(-c2ccc(N)cc2C(F)(F)F)n1)[C@@H]1C[C@@H]2O[C@]2(C)CCC[C@H](C)[C@H](O)[C@@H](C)C(=O)C(C)(C)[C@@H](O)CC(=O)O1,19.9%,23.4%,24.5%,9.25% (active),57%,0.465% (active),9.78% (active),16.4%,-6.04% (active),-14.1% (active),6.1% (active),39.9%,16.4%,9.23% (active),22.5%,2.39% (active),3.05% (active),37.9%,-12.6% (active)
Nc1cc2nc3ccccc3nc2cc1N,77.3%,99.4%,80.4%,95.7%,97.8%,79.8%,80.1%,102%,106%,91.5%,59.8%,122%,86.9%,81.5%,92.4%,89.8%,95.4%,–,109%
